Experimental data: the supplement of paper PMC12645437, “Orthogonal IMiD-Degron Pairs Induce Selective Protein Degradation in Cells” (ACS Chemical Biology, 2025)
In all, about 8,300 sequences were measured (“log2 fold change of degron read counts, EGFP-low vs EGFP+ sorted cells (limma voom), compound-induced degradation”: median about -1.1, highest 2% from about 3.2 on). For the sample, the highest values were picked, then their nearest neighbours and some sequences at random.

T1: CRBN, Q96SW2
T1 chain: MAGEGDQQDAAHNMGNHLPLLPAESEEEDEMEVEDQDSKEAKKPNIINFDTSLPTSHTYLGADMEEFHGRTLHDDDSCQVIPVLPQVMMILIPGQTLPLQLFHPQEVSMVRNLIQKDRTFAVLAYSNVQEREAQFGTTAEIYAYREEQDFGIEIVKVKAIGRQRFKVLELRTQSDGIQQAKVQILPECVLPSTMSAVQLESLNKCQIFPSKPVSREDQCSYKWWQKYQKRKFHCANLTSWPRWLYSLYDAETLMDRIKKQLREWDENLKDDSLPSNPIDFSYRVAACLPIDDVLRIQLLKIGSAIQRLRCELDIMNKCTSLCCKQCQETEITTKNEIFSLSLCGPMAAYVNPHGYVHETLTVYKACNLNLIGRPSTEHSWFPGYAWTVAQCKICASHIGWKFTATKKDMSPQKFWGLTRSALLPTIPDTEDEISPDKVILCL


Biological target: T1, CRBN, Q96SW2
Experiment: log2 fold change of degron read counts, EGFP-low vs EGFP+ sorted cells (limma voom), compound-induced degradation; higher = more compound-induced degradation of the degron-EGFP fusion; degrons are variants of IKZF1/3 zinc finger 2; compound dose not given here
Details: Jurkat, 18 h
Protocol: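 Pooled library of 8380 IKZF3 ZF2 degron mutants (positions 146-167 varied within the IKZF3 130-189 degron; only the varied core is printed, flanks not printed) fused to EGFP with IRES-mCherry, lentivirally expressed in Jurkat cells. mCherry+ cells were treated with one IMiD compound for 18 h (dose not stated) and FACS-sorted into EGFP-low and EGFP+ populations. Degron sequences were counted by NGS, and log2FC (EGFP-low vs EGFP+) was estimated by limma voom over 3 biological replicates.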

[1] = compound: compound 19 (5-tert-butyl-thalidomide)
[2] = compound: compound 22 (5-morpholino-thalidomide)
[3] = compound: compound 33 (diphenyl IMiD analogue)
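Further: pooled lentiviral library of zinc finger degron-EGFP fusions in mCherry-positive Jurkat cells, FACS-sorted after compound exposure, with degron abundance counted by next-generation sequencing.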

Sequence | log2 fold change of degron read counts [1] | log2 fold change of degron read counts [2] | log2 fold change of degron read counts [3] | log2 fold change of degron read counts (compound: thalidomide)
FQCPVCGAMFTQKGNLLRHIKL [46F_47Q_49P_50V_52G_53A_54M_55F_67L_, Q9UKT9] | -0.606 | 2.26 | 2.34 | 3.58
FVCPVCGAMFTQKGNLLRHIKL [46F_47V_49P_50V_52G_53A_54M_55F_67L_, Q9UKT9] | -0.83 | 1.28 | 1.78 | 1.71
FGCPVCGAMFTQKGNLLRHIKL [46F_47G_49P_50V_52G_53A_54M_55F_67L_, Q9UKT9] | 3.86 | 2.08 | 2.22 | 0.29
FACPVCGAMFTQKGNLLRHIKL [46F_47A_49P_50V_52G_53A_54M_55F_67L_, Q9UKT9] | 2.83 | 0.812 | 0.601 | -0.0754
FNCPVCGAMFTQKGNLLRHIKL [46F_47N_49P_50V_52G_53A_54M_55F_67L_, Q9UKT9] | 0.95 | -0.0712 | 0.173 | 0.109
FSCPVCGAMFTQKGNLLRHIKL [46F_47S_49P_50V_52G_53A_54M_55F_67L_, Q9UKT9] | 1.68 | 0.847 | 1.55 | 0.449
LHCNQCGFRCTQKGNLLRHIKL [46L_47H_49N_50Q_52G_53F_54R_55C_67L_, Q9UKT9] | -1.15 | -1.7 | -1.52 | -1.61
FRCPICGHQFTQKGNLLRHIKL [46F_47R_49P_50I_52G_53H_54Q_55F_67L_, Q9UKT9] | -2.97 | -2.88 | -2.09 | -1.65
FNCEICGRGFTQKGNLLRHIKL [46F_47N_49E_50I_52G_53R_54G_55F_67L_, Q9UKT9] | -0.684 | -2.34 | -2.3 | -2.43
FICDVCGADFTQKGNLLRHIKL [46F_47I_49D_50V_52G_53A_54D_55F_67L_, Q9UKT9] | -3.13 | -2.03 | -2.05 | -2.17
FTCEICGRSFTQKGNLLRHIKL [46F_47T_49E_50I_52G_53R_54S_55F_67L_, Q9UKT9] | -2.68 | -1.98 | -1.23 | -0.866
FVCNICGAAFTQKGNLLRHIKL [46F_47V_49N_50I_52G_53A_54A_55F_67L_, Q9UKT9] | -0.113 | 1.76 | 1.87 | 2.31
LVCNQCGFDCTQKGNLLRHIKL [46L_47V_49N_50Q_52G_53F_54D_55C_67L_, Q9UKT9] | -2.99 | -3.3 | -2.89 | -2.71
LTCNQCGFFCTQKGNLLRHIKL [46L_47T_49N_50Q_52G_53F_54F_55C_67L_, Q9UKT9] | -1.72 | -1.87 | -2.06 | -1.27
FKCEVCGAEFTQKGNLLRHIKL [46F_47K_49E_50V_52G_53A_54E_55F_67L_, Q9UKT9] | -1.42 | -2.94 | -2.99 | -1.02
FVCPVCGAEFTQKGNLLRHIKL [46F_47V_49P_50V_52G_53A_54E_55F_67L_, Q9UKT9] | -0.775 | 1.8 | 1.37 | 2.53
FQCPVCGAEFTQKGNLLRHIKL [46F_47Q_49P_50V_52G_53A_54E_55F_67L_, Q9UKT9] | 0.475 | 1.57 | 2.3 | 3.76
FQCEVCGAEFTQKGNLLRHIKL [46F_47Q_49E_50V_52G_53A_54E_55F_67L_, Q9UKT9] | 0.65 | 0.856 | 1.61 | 3.7
FNCEVCGAEFTQKGNLLRHIKL [46F_47N_49E_50V_52G_53A_54E_55F_67L_, Q9UKT9] | 0.9 | -1.18 | -1.23 | -0.895
FFCEVCGAEFTQKGNLLRHIKL [46F_47F_49E_50V_52G_53A_54E_55F_67L_, Q9UKT9] | 3.01 | 3.05 | 0.82 | 0.898
FSCPVCGAEFTQKGNLLRHIKL [46F_47S_49P_50V_52G_53A_54E_55F_67L_, Q9UKT9] | 1.12 | 0.204 | 1.45 | 0.472
FTCEVCGAEFTQKGNLLRHIKL [46F_47T_49E_50V_52G_53A_54E_55F_67L_, Q9UKT9] | -0.301 | 1.19 | 0.247 | 1.9
FYCEVCGAEFTQKGNLLRHIKL [46F_47Y_49E_50V_52G_53A_54E_55F_67L_, Q9UKT9] | 3.4 | 2.95 | 2.08 | 0.0761
FWCPICGHQFTQKGNLLRHIKL [46F_47W_49P_50I_52G_53H_54Q_55F_67L_, Q9UKT9] | -1.19 | 0.164 | -0.157 | -0.942
FHCNVCGALFTQKGNLLRHIKL [46F_47H_49N_50V_52G_53A_54L_55F_67L_, Q9UKT9] | -1.06 | -1.21 | -0.823 | -1.55
LTCEICGFDCTQKGNLLRHIKL [46L_47T_49E_50I_52G_53F_54D_55C_67L_, Q9UKT9] | -3.24 | -2.7 | -2.79 | -2.46
LLCNQCGFACTQKGNLLRHIKL [46L_47L_49N_50Q_52G_53F_54A_55C_67L_, Q9UKT9] | -2.26 | -2.6 | -2.27 | -1.53
FVCNQCGATFTQKGNLLRHIKL [46F_47V_49N_50Q_52G_53A_54T_55F_67L_, Q9UKT9] | -2.74 | -1.56 | -1.1 | -1.67
